These results are taken from PubChem BioAssay (NCI).

Compounds without any hit were thinned out: in the full panel of roughly 83,000, 20% have a hit.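 A percent growth of 40 corresponds to 60% growth inhibition; 0 means no net growth; -100 means all cells died. Active threshold: below 10.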 Unmarked numbers belong to inactive results. Activity calls are given as the source filed them.

Test systems include NCI-H23 lung; NCI-H226 lung; NCI-H322M lung; HOP-62 NSCLC; NCI-H460 lung; NCI-H522 lung; A549/ATCC NSCLC; 786-0 renal; COLO 205 colon; DU-145 prostate; K-562 leukemia; MALME-3M melanoma; MDA-MB-231 breast; RXF 393 renal; SF-268 CNS; SF-295 CNS; SF-539 CNS; UACC-257 melanoma; M14 melanoma; HOP-92 NSCLC.
Common to all, as to test: NCI-60 one-dose screen, 48 h (100 = growth as untreated, 0 = no growth, -100 = all killed)
What all share (details): 10 µM unless noted

Turning to `Oc1c(CN2CCCC2)cc(COCc2ccccc2)c2cccnc12`, the growth in the experiment with NCI-H23 lung is 31.3%; in the experiment with NCI-H226 lung it was 18.1%; with NCI-H322M lung, 16.7%; in the experiment with HOP-62 NSCLC, 1.77% (active); in the experiment on NCI-H460 lung it was 3.04% (active); with NCI-H522 lung, -2.04% (active). The growth is 8.85% (active) in the experiment with A549/ATCC NSCLC; 5.96% (active) in the experiment with 786-0 renal; 71.4% in the experiment with COLO 205 colon; 30.4% in the experiment with DU-145 prostate; 12.2% in the experiment on K-562 leukemia; 30.8% in the experiment with MALME-3M melanoma. Further, the growth is 35.9% in the experiment on MDA-MB-231 breast; 46.5% with RXF 393 renal; 23.2% with SF-268 CNS; 18.3% in the experiment with SF-295 CNS; -5.32% (active) in the experiment with SF-539 CNS; -16.1% (active) in the experiment on UACC-257 melanoma. Moreover, the growth in the experiment on M14 melanoma was -2.08% (active).

`CN(C)c1ccc(/C=C/C(=O)c2ccc(Nc3nc(Nc4ccc(F)cc4)nc(Nc4ccc(Cl)cc4)n3)cc2)cc1`: the growth in the experiment on NCI-H23 lung was 73.3%; in the experiment with NCI-H226 lung, 89.3%; in the experiment with NCI-H322M lung, 95.7%; in the experiment with HOP-62 NSCLC, 78.3%; with NCI-H460 lung, 62.7%; in the experiment with NCI-H522 lung, 56.4%. Besides, the growth in the experiment with A549/ATCC NSCLC is 53%; with 786-0 renal it was 71.2%; in the experiment with COLO 205 colon, 64.2%; in the experiment with DU-145 prostate, 84.4%; in the experiment with K-562 leukemia, 23.7%; with MALME-3M melanoma, 64.3%. Besides, the growth in the experiment with MDA-MB-231 breast was 80.1%; with RXF 393 renal it was 22.4%; in the experiment on SF-268 CNS it was 84.1%; in the experiment on SF-295 CNS, 44.8%; in the experiment on SF-539 CNS, 82.2%; with UACC-257 melanoma, 82.2%. Besides, in the experiment with M14 melanoma, the growth was 54%.

As to `COC(=O)c1ccc2c(c1)c1c(C)c3ccncc3c(C)c1n2C`, the growth in the experiment on NCI-H23 lung is 24.1%; in the experiment on NCI-H226 lung, 25%; in the experiment on NCI-H322M lung, 33.6%; in the experiment on HOP-62 NSCLC it was 24%; in the experiment with NCI-H460 lung it was 8.82% (active); in the experiment with NCI-H522 lung, 6.4% (active). Also, the growth with A549/ATCC NSCLC was 7.22% (active); with 786-0 renal, 28.5%; in the experiment on COLO 205 colon, 2.15% (active); in the experiment on DU-145 prostate, 22.7%; in the experiment with K-562 leukemia, 8.47% (active); in the experiment with MALME-3M melanoma it was 5.36% (active). Besides, the growth in the experiment on MDA-MB-231 breast is 25.1%; in the experiment with RXF 393 renal, 17.5%; with SF-268 CNS, 26.3%; with SF-295 CNS, 24.1%; in the experiment on SF-539 CNS, 31.9%; with UACC-257 melanoma it was 1.45% (active). Moreover, the growth in the experiment on M14 melanoma was 30.8%.

Regarding `N#Cc1c(NC(=O)c2cccs2)[n+]([O-])c2ccc(Cl)cc2[n+]1[O-]`, the growth in the experiment with NCI-H23 lung is 103%; with NCI-H226 lung, 92.1%; with NCI-H322M lung, 108%; in the experiment on HOP-62 NSCLC, 95.7%; with NCI-H460 lung, 113%; in the experiment on HOP-92 NSCLC it was 94.8%. Moreover, the growth was 93.7% in the experiment with NCI-H522 lung; 122% in the experiment with A549/ATCC NSCLC; 107% with 786-0 renal; 121% in the experiment with DU-145 prostate; 106% with K-562 leukemia; 92% in the experiment with MALME-3M melanoma. Also, the growth with MDA-MB-231 breast is 82.7%; in the experiment with RXF 393 renal it was 127%; in the experiment on SF-268 CNS, 106%; in the experiment with SF-295 CNS, 93.8%; with SF-539 CNS, 108%; in the experiment on UACC-257 melanoma, 120%. Also, the growth with M14 melanoma was 80.2%.

Take `COC(=O)C1=C(C)NC(C)=C(C(=O)OCC(C)C)C1c1ccccc1[N+](=O)[O-]` (configuration not stated): the growth in the experiment on NCI-H23 lung was 58.4%; in the experiment on NCI-H226 lung, 93.1%; in the experiment with NCI-H322M lung, 65.4%; in the experiment with HOP-62 NSCLC, 79.1%; in the experiment on NCI-H460 lung, 49.5%; in the experiment on HOP-92 NSCLC it was 47.3%. Also, the growth in the experiment on NCI-H522 lung was 25.4%; in the experiment with A549/ATCC NSCLC it was 65.4%; with 786-0 renal, 59%; in the experiment with DU-145 prostate, 50.6%; with K-562 leukemia, 18.2%; in the experiment on MALME-3M melanoma it was 86.1%. Moreover, the growth in the experiment with MDA-MB-231 breast was 55%; in the experiment on RXF 393 renal, 70.2%; in the experiment with SF-268 CNS, 66.6%; with SF-295 CNS, 56.9%; with SF-539 CNS it was 65.6%; with UACC-257 melanoma, 81.6%. For the same molecule, in the experiment on M14 melanoma, the growth is 51.1%.

Take `Cc1cc2nc(-c3c(-c4ccc(F)cc4)nc4sccn34)[nH]c2cc1C`: the growth in the experiment on NCI-H23 lung is 94%; in the experiment on NCI-H226 lung it was 97.5%; with NCI-H322M lung, 99.7%; in the experiment on HOP-62 NSCLC it was 108%; with NCI-H460 lung, 106%; with NCI-H522 lung it was 85%. Further, the growth in the experiment with A549/ATCC NSCLC was 95.6%; in the experiment on 786-0 renal, 86.3%; in the experiment on COLO 205 colon, 105%; in the experiment on DU-145 prostate it was 94.3%; with K-562 leukemia it was 94.1%; with MALME-3M melanoma it was 106%. The growth with MDA-MB-231 breast was 102%; in the experiment with RXF 393 renal, 93.2%; with SF-268 CNS it was 90.8%; with SF-295 CNS, 92.5%; in the experiment on SF-539 CNS, 98.2%; with UACC-257 melanoma it was 109%. In addition, in the experiment with M14 melanoma, the growth was 99.5%.

Regarding `O=C(CBr)CN1C(=O)c2ccccc2C1=O`, the growth in the experiment on NCI-H23 lung was 95.1%; with NCI-H226 lung it was 98.7%; with NCI-H322M lung, 101%; with HOP-62 NSCLC, 97.9%; with NCI-H460 lung it was 108%; in the experiment on HOP-92 NSCLC, -10.6% (active). Also, the growth was 101% in the experiment with NCI-H522 lung; 103% in the experiment with A549/ATCC NSCLC; 101% in the experiment on 786-0 renal; 104% in the experiment with DU-145 prostate; 89.7% with K-562 leukemia; 100% in the experiment on MALME-3M melanoma. Besides, the growth with MDA-MB-231 breast was 107%; with RXF 393 renal, 120%; in the experiment on SF-268 CNS, 99.1%; with SF-295 CNS, 101%; with SF-539 CNS, 96.2%; in the experiment on UACC-257 melanoma, 101%. Further, in the experiment with M14 melanoma, the growth was 104%.

In the case of `COc1ccc(Cc2cnc(NC(=O)c3sc4ccccc4c3Cl)s2)cc1`, the growth in the experiment on NCI-H23 lung is 28.4%; in the experiment with NCI-H226 lung, 49.7%; in the experiment on NCI-H322M lung it was 50.8%; with HOP-62 NSCLC, 26.3%; in the experiment on NCI-H460 lung, 4.16% (active); in the experiment on NCI-H522 lung it was -14.2% (active). In addition, the growth in the experiment with A549/ATCC NSCLC was 24.4%; in the experiment with 786-0 renal it was 36.7%; in the experiment with COLO 205 colon it was 10.2%; in the experiment with DU-145 prostate, 25%; in the experiment with K-562 leukemia, 7% (active); with MALME-3M melanoma, 56.6%. Besides, the growth was 41.9% with MDA-MB-231 breast; 1.01% (active) with RXF 393 renal; 52.9% in the experiment on SF-268 CNS; 14.9% with SF-295 CNS; -19.4% (active) in the experiment with SF-539 CNS; 49.8% in the experiment on UACC-257 melanoma. Besides, the growth in the experiment with M14 melanoma is 10.2%.
